The assay has as its target ATP1B3 (UniProt P54709). The assay can be described thus: lysine labeling ratio R10:1 (500 µM / 50 µM probe), SILAC-ABPP in living cells; higher = lower intrinsic lysine reactivity toward the probe, active = 2 or less. Particulars: HeLa, probe concentrations 500 vs 50 µM. The procedure: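 Living HeLa cells (SILAC light/heavy) in PBS at room temperature were labeled with 50 µM versus 500 µM of the lysine-reactive, reductant-cleavable probe OPA-S-S-alkyne (SILAC labeling time not stated). Probe-modified peptides were CuAAC-biotinylated, captured on neutravidin and eluted with DTT/IAA, then quantified by LC-MS/MS. R = median peptide ratio per lysine (500/50 µM), combined over 3 forward and 3 reverse SILAC replicates. Ratios are capped at 20; R < 2 = hyper-reactive.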

1 compound from the supplement of paper PMC11001985 can be followed below.

Unmarked numbers belong to inactive results.

Chain of ATP1B3 (P54709 whole entry): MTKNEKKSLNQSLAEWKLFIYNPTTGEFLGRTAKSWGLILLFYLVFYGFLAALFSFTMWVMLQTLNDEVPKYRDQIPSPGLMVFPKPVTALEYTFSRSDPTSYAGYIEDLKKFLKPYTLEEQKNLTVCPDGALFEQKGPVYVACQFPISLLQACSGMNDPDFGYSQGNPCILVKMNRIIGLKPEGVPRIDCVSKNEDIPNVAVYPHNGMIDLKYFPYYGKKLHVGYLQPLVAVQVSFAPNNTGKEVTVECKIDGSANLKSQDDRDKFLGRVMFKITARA

Turning to `C#CCNC(=O)CCSSCCC(=O)NCCc1ccc(C=O)c(C=O)c1`, the “lysine labeling ratio R10:1” value is 5.21 (lysine site: K182); 0.695 (active) (lysine site: K220); 3.28 (lysine site: K259); 2.22 (lysine site: K266); 9.2 (lysine site: K274).
